# Compound activity as filed in PubChem.
# Sampled rows, rich in hits. Any-hit rate of the full collection: about 4.2%.
# Hsp70 activator = Hsp70 transcriptional activators, primary screen, cell-based, HeLa, Hsp70 promoter luciferase, luminescence, 10 µM; HeLa Hsp70 promoter luciferase reporter; scaled: vehicle 0, proteasome-inhibitor control 100%; activation, % at 10 µM; actives 0.04% (n = 200,000); AID 1203, 2008;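 active means activation above the mean across all tested compounds plus 3 SD, cutoff set per campaign, cut at about 5.5% in these data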;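 further: 100% = MG132 at 30 µM as the positive control and 0% = DMSO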
# S1P4 antagonist = S1P4 receptor antagonists, primary screen, cell-based. AID 1510, 2009. inhibition, % at 4.98 µM. Sphingosine 1-phosphate receptor 4 (Homo sapiens), O95977. actives 0.26% (n = 220,000). S1P4-expressing cells, antagonist mode, reporter read-out; in the data active means inhibition above about 29%;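 further: 0% = wells stimulated with agonist and 100% = vehicle wells without agonist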
# Target sequence (O95977 whole entry, looked up): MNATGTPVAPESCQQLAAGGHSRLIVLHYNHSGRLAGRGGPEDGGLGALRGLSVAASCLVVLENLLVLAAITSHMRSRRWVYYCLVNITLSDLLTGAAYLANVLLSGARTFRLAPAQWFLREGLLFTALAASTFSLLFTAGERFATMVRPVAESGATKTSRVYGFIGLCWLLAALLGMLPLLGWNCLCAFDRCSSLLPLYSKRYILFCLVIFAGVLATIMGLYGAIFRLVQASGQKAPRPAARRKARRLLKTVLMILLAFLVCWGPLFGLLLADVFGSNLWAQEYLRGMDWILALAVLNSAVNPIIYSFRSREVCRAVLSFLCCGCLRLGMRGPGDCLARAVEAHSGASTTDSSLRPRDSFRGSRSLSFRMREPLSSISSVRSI
# CHOP inhibitor = inhibitors of CHOP promoter induction, primary screen, cell-based, unfolded protein response, luciferase reporter; CHO-K1 CHOP-promoter luciferase, tunicamycin-induced, 15-18 h; inhibition, % at 10 µM; actives 3.8% (n = 220,000); AID 2732, 2010;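 active means compounds that reduced the stress-induced luciferase reporter signal by more than about 70% of percent inhibition, limit read from the data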;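 further: 0% = tunicamycin plus vehicle and 100% = wells without tunicamycin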
# S1P4 ag = S1P4 receptor agonists, primary screen, cell-based. S1P4-expressing cell line, agonist reporter assay. activation, % at 4.98 µM. actives 0.35% (n = 220,000). AID 1509, 2009; in the data active means activation above about 11%;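 further: 0% = DMSO vehicle and 100% = reference agonist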
# Starred values were filed as active, the others as inactive; · = not tested or not shown.
SMILES,Hsp70 activator,S1P4 antagonist,CHOP inhibitor,S1P4 ag
COc1ccc(CCn2c3c(c(=O)[nH]c2=O)C(NC(=O)c2cccs2)(C(F)(F)F)C(=O)N3)cc1OC (stereo unspecified),-1,-8,1,-2
O=C(/C(=C\c1ccccc1)c1nc2ccccc2[nH]1)c1ccc(Cl)cc1,0,-7,87*,1
CCOc1ccc(NC(=S)Nc2ccc(C)c([N+](=O)[O-])c2)cc1,0,3,70*,1
Cc1cccc(C)c1NC(=O)CSc1nnc([C@H](C)NC(=O)OC(C)(C)C)o1,0,2,79*,0
Cc1cc(=O)n2[nH]c(=O)c(N=Nc3ccccc3)c2[nH]1,0,-2,12,-1
COc1ccc(C(NC(=O)C(C)C)c2ccc3cccnc3c2O)cc1 (stereo unspecified),·,-10,79*,0
COc1cccc(C2C=C(c3ccc(OC)cc3OC)Nc3nnnn32)c1 (stereo unspecified),0,-7,·,1
COc1cccc(C(=O)O/N=C(\N)Cc2ccc(Cl)cc2)c1,0,-5,-5,0
COc1ccc(-c2csc(NC(=O)c3ccc(S(=O)(=O)N4CCc5ccccc5C4)cc3)n2)cc1,0,-24,12,0
COc1ccccc1-c1cc(-c2ccccc2)nc(SC(C(N)=O)c2ccccc2)c1C#N (stereo unspecified),0,-8,76*,2
COc1ccc(Cn2nc(-c3ccccc3)c(N3CCCCC3)cc2=O)cc1,0,-4,74*,1
Cc1cccc(Nc2nc(N)c([N+](=O)[O-])c(NCc3ccco3)n2)c1,0,-39,96*,1
CNC(=O)/C(C#N)=C/c1cn(CC(=O)NCc2ccco2)c2ccccc12,1,4,24,0
COc1ccccc1-c1cc(C(F)(F)F)nc(N2CCOCC2)n1,0,-7,72*,2
CC(=NCC1CCNCC1)C1=C(O)CC(C)(C)CC1=O,0,-1,78*,1
Cc1nn2c(NCCCN(C)C)c3c(nc2c1-c1ccccc1)CCCC3,·,-5,-2,0
Cc1cccc2c1nc(-c1ccccc1)n1cnnc21,0,-3,36,2
O=C(Nc1nnc(-c2ccc(F)cc2)s1)Nc1ccccc1F,·,4,-5,1
OCCC1CN(Cc2cccnc2)CCN1CCc1ccccc1 (stereo unspecified),1,-5,15,-1
CN1CCN(S(=O)(=O)c2ccc(NCc3ccc4c(c3)OCO4)nc2)CC1,·,6,6,-1
Cc1ccc(CCNC(=O)C2CCC(=O)N2Cc2cccnc2)cc1 (stereo unspecified),0,-8,12,-1
O=C(Nc1cccc(C(=O)O)c1)/C(=C/c1ccc([N+](=O)[O-])cc1)NC(=O)c1ccccc1,0,-2,22,-1
COc1cc(/C=N/NC(=O)CN(Cc2ccccc2)S(=O)(=O)c2ccc3c(c2)OCCO3)ccc1O,0,-5,21,-1
O=c1cc2c(nn1Cc1ccccc1Cl)-c1ccccc1CC2,0,0,86*,-1
Cc1cc(Cl)ccc1NC(=O)CSc1nnc(-c2ccncc2)n1Cc1ccco1,0,-19,1,0
SMILES,Hsp70 activator,S1P4 antagonist,CHOP inhibitor,S1P4 ag
CC(C)CCc1c(O)nc(SCC(C)C)[nH]c1=O,0,-1,-6,0
Cc1cc(C)cc(NC(=O)Cn2c(=O)oc3cc(S(=O)(=O)N4CCC(C)CC4)ccc32)c1,0,8,72*,-2
N#CC(c1ccc(F)cc1)c1ccc(C(=O)c2ccccc2)cc1 (stereo unspecified),0,-5,28,0
COc1cc(/C=C/[N+](=O)[O-])ccc1OCc1cccc(C(=O)O)c1,-1,5,77*,-1
O=C(COc1cc(O)c2c(=O)cc(-c3ccccc3)oc2c1)c1ccccc1,0,-3,26,0
Oc1ccc(/C=C/c2nc(-c3ccccc3O)n(-c3ccccc3)n2)cc1,0,-3,90*,1
C=C(C)COc1ccc(-c2[nH]ncc2-c2ccc(Br)cc2)c(O)c1,0,-2,106*,2
Cc1ccc(-n2nnnc2SCC(=O)Nc2sc(C)c(C)c2C#N)cc1C,0,0,83*,2
NC(=O)c1cc2c(s1)-c1cc(Cl)ccc1SC2,·,-1,34,0
Cn1ncc(SCc2ccccc2)c(Cl)c1=O,·,5,50,2
CCc1ccc(C(CNC(=O)c2ccc3c(=O)n(-c4ccccc4F)c(=S)[nH]c3c2)N(C)C)cc1 (stereo unspecified),0,12,33,1
Cc1nn(CC(=O)N2CCOCC2)c(=O)c2ccccc12,0,-8,-24,2
O=C(COC(=O)C1=COCCO1)Nc1ccccc1,0,11,-10,0
CN(C)C/C(Cl)=C(\Cl)c1ccccc1,0,-4,77*,0
CCOC(=O)CSc1nnc(-c2ccc(Cl)cc2Cl)o1,0,1,35,-1
CC(C)(C)C(=O)Nc1ccccc1C(=O)Nc1cccnc1,0,-23,22,0
C=CCn1c(SCCCc2ccccc2)nc2c1c(=O)[nH]c(=O)n2C,0,-20,77*,0
CC(C)(C)c1ccc(O)c(/C=N\O)c1,0,-5,78*,0
CN(C)c1nc(N)nc(CSc2nc3cc(Cl)ccc3o2)n1,1,-1,77*,-1
COc1ccc(CCNc2ccc(C(CC(N)=O)NC(=O)c3ccccc3)cc2[N+](=O)[O-])cc1 (stereo unspecified),·,·,20,·
CCOc1ccccc1OCC(=O)Nc1nc2ccccc2[nH]1,0,-6,-28,-3
Cc1ccc(CC(=O)Nc2ccccc2-c2ccccc2)cc1C,0,2,89*,-1
Cc1cc(OCc2nc(-c3cccnc3)no2)c(C)cc1Br,0,-2,86*,2
O=C(CCl)N1N=C(c2ccco2)CC1c1cccs1 (stereo unspecified),0,9,90*,5
Cc1cccc(-c2noc(CN(C(=O)c3ccc(Br)o3)C(C)C)n2)c1,0,14,88*,0
SMILES,Hsp70 activator,S1P4 antagonist,CHOP inhibitor,S1P4 ag
O=[N+]([O-])c1ccc(/C=N/Nc2nc(-c3ccccc3)c3cc(Br)ccc3n2)o1,0,-33,82*,1
COc1ccccc1NS(=O)(=O)c1ccc(O)c(C(=O)OCC(=O)N2CCc3ccccc32)c1,·,-4,26,-1
Cn1c(C(=O)Nc2ccccc2)cc2sccc21,0,16,1,-3
COc1ccc(C(C[N+](=O)[O-])c2c(-c3ccccc3)cc3ccccn23)cc1OC (stereo unspecified),0,-2,81*,1
CC1CCc2c(C(=O)Oc3cccc(-n4cnnn4)c3)csc2C1 (stereo unspecified),0,-20,89*,1
Cc1oc2cc(O)ccc2c(=O)c1-c1cnn(-c2ccccc2)c1,0,1,12,-1
